The target of assay [1] is T1, Casein kinase II (Homo sapiens) (UniProt P67870+P68400+P19784). The note with it: at 1 µM.
Assay [2] deals with T1, Casein kinase II (Homo sapiens). The note with it: at 10 µM.
Assay [3] deals with Casein kinase II subunit alpha' (Homo sapiens) (UniProt P19784). The note with it: at 1 µM.
For assay [4] the target is unchanged. Conditions: at 10 µM.
The target in assay [5] is Dual specificity protein kinase CLK2 (Homo sapiens) (UniProt P49760). Conditions: at 1 µM.
The target is the same in assay [6]. Conditions: at 10 µM.
Assay [7] deals with Dual specificity protein kinase CLK3 (Homo sapiens) (UniProt P49761). The note with it: at 1 µM.
Assay [8] has the same target. The note with it: at 10 µM.
Assay [9] has as its target Tyrosine-protein kinase CSK (Homo sapiens) (UniProt P41240). Conditions: at 1 µM.
The target is the same in assay [10]. The note with it: at 10 µM.
Assay [11] concerns the target Calcium/calmodulin-dependent protein kinase type 1 (Homo sapiens) (UniProt Q14012). Conditions: at 1 µM.
Assay [12] shares this target. Conditions: at 10 µM.
The target of assay [13] is Calcium/calmodulin-dependent protein kinase type II subunit beta (Homo sapiens) (UniProt Q13554). The note with it: at 1 µM.
Assay [14] shares this target. The note with it: at 10 µM.
In assay [15] the target is Calcium/calmodulin-dependent protein kinase type II subunit gamma (Homo sapiens) (UniProt Q13555). Conditions: at 1 µM.
For assay [16] the target is unchanged. Conditions: at 10 µM.
Assay [17] concerns the target Calcium/calmodulin-dependent protein kinase type II subunit delta (Homo sapiens) (UniProt Q13557). The note with it: at 1 µM.
The target is the same in assay [18]. The note with it: at 10 µM.
The target of assay [19] is T2, Calcium/calmodulin-dependent protein kinase type IV (Homo sapiens) (UniProt Q16566).
T2 sequence (whole entry): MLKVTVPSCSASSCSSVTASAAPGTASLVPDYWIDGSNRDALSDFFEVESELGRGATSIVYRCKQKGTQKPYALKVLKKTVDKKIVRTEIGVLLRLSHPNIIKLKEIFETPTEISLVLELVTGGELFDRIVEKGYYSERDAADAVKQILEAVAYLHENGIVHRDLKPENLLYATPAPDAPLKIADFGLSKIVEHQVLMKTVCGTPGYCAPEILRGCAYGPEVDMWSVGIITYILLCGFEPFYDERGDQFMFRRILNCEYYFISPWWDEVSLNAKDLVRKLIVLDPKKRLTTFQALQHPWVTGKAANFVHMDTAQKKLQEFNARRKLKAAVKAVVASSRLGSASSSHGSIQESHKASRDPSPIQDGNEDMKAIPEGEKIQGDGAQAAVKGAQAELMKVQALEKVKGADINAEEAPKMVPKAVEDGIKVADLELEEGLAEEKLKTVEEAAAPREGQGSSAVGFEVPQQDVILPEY
Conditions: at 1 µM.

Assay [20] has as its target T2, Calcium/calmodulin-dependent protein kinase type IV (Homo sapiens). Conditions: at 10 µM.

Casein kinase II subunit alpha' (Homo sapiens), sequence (P19784 whole entry, looked up): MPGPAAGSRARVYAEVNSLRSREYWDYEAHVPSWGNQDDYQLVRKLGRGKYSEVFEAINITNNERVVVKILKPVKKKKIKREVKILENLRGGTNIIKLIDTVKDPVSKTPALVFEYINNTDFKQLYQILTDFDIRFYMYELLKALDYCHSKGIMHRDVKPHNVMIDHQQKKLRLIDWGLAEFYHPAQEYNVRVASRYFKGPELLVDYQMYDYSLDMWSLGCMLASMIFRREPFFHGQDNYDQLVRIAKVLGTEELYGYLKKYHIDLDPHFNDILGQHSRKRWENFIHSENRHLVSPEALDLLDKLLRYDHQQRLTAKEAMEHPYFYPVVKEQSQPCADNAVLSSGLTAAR
T1 sequence (P19784 whole entry, looked up): as above
T1 sequence (P67870 whole entry, looked up): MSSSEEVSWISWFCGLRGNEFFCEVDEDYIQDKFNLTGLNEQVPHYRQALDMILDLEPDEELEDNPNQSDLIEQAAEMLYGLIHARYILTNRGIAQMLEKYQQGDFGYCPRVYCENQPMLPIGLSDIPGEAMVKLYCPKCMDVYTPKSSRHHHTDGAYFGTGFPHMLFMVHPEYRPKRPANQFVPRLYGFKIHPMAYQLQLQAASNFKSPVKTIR
T1 sequence (P68400 whole entry, looked up): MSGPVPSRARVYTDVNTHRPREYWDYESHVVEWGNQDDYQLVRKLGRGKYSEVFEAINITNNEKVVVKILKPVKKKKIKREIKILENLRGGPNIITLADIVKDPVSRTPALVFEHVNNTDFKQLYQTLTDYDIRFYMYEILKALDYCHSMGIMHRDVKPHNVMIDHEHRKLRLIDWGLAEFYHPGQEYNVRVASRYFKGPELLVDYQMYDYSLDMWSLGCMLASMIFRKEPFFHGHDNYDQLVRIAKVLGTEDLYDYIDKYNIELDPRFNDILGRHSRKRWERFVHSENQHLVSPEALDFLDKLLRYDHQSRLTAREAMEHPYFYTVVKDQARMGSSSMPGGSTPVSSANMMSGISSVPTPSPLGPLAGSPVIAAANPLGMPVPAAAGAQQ
Calcium/calmodulin-dependent protein kinase type II subunit beta (Homo sapiens), sequence (Q13554 whole entry): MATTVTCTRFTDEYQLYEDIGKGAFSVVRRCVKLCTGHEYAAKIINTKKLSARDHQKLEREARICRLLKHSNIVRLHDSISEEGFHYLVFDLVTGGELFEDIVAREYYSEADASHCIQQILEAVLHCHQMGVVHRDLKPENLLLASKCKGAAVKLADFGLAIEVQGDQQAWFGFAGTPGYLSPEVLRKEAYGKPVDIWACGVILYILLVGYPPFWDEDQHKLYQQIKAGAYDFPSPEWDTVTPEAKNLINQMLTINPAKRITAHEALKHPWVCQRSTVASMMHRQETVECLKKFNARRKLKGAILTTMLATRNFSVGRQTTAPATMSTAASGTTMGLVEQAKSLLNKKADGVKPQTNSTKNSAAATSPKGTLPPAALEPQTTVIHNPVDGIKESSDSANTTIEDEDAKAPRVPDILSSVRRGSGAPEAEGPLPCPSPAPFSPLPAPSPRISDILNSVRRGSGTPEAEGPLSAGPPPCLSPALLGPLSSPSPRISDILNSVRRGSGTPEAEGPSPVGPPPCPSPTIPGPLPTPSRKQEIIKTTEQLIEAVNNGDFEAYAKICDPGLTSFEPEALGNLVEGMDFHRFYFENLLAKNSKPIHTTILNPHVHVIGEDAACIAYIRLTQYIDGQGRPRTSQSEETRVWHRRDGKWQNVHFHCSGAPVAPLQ
Calcium/calmodulin-dependent protein kinase type II subunit delta (Homo sapiens), sequence (Q13557 whole entry): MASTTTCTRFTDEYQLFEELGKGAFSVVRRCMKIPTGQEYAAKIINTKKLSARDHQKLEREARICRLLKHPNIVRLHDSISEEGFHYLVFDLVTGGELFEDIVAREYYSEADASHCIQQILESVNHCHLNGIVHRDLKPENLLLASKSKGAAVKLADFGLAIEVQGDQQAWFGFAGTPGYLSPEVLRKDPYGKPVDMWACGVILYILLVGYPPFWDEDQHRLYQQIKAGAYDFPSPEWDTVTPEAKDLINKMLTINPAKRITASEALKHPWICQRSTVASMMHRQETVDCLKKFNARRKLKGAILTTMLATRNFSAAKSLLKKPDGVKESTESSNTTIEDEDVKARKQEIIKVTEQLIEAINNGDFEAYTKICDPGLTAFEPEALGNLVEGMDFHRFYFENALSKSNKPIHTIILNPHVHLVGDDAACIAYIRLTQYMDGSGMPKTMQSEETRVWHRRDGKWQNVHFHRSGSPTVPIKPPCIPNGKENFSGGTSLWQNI
Calcium/calmodulin-dependent protein kinase type 1 (Homo sapiens), sequence (Q14012 whole entry, looked up): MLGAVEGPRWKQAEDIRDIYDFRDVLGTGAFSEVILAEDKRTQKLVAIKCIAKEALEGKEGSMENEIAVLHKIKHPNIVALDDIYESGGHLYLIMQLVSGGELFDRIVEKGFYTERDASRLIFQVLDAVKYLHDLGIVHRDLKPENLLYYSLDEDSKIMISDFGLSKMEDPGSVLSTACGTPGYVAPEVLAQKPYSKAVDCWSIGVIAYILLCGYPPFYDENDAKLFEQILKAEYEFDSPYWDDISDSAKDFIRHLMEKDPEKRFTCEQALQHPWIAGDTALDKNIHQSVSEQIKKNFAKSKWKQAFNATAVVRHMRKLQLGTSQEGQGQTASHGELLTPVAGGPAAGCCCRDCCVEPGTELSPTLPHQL
Calcium/calmodulin-dependent protein kinase type II subunit gamma (Homo sapiens), sequence (Q13555 whole entry): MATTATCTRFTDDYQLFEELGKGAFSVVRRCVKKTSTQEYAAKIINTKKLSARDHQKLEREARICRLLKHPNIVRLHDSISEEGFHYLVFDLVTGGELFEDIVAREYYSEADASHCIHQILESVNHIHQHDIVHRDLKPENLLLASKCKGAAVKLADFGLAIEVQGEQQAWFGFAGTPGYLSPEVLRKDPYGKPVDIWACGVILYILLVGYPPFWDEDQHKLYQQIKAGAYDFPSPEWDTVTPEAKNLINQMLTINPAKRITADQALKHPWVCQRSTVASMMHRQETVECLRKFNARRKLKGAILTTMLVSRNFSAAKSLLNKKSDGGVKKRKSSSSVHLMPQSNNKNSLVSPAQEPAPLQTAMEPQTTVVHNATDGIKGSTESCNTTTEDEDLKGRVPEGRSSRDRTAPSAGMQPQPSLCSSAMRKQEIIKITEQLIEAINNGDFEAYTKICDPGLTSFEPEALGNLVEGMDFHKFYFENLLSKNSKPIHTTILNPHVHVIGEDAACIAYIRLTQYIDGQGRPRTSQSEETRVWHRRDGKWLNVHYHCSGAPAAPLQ
Tyrosine-protein kinase CSK (Homo sapiens), sequence (P41240 2-450 limits assumed): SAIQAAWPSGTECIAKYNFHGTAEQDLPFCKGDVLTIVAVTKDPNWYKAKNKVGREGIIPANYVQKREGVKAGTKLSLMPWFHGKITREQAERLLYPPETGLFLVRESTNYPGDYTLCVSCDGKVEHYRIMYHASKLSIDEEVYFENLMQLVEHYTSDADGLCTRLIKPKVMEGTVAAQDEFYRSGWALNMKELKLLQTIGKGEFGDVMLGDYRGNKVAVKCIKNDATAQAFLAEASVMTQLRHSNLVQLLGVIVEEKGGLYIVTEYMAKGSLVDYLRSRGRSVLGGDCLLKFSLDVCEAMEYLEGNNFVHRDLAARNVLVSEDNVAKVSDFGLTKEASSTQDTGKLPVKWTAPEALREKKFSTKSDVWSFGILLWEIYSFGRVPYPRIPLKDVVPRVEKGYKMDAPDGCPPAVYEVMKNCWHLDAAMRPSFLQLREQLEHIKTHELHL
Dual specificity protein kinase CLK3 (Homo sapiens), sequence (P49761 whole entry, looked up): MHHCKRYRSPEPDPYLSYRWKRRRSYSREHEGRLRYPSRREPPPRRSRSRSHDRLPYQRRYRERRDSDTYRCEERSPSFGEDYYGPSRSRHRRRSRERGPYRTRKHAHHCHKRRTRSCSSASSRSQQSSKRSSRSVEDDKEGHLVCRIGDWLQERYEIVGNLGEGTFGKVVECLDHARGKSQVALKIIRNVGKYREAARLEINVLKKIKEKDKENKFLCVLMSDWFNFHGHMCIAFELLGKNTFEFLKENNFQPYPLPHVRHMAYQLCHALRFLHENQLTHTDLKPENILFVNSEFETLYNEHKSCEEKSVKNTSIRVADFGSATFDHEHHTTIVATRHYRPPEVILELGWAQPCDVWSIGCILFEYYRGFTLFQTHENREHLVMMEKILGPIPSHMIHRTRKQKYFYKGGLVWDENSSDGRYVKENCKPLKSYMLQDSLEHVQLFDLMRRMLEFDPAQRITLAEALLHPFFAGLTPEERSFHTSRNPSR
Dual specificity protein kinase CLK2 (Homo sapiens), sequence (P49760 whole entry, looked up): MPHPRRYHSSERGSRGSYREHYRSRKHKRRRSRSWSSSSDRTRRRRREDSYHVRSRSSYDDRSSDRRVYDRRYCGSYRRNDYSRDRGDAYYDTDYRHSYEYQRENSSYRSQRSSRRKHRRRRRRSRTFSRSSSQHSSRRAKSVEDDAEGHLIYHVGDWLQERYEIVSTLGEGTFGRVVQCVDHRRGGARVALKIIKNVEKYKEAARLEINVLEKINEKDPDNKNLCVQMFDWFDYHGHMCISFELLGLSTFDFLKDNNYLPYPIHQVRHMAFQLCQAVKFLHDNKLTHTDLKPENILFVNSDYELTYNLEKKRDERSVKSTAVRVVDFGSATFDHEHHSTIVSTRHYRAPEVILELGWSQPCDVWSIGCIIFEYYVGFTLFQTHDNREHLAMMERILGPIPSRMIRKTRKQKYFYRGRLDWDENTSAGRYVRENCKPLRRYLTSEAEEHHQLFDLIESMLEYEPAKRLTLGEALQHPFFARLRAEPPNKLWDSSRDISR

As for `O=Nc1c(-c2c(O)[nH]c3ccccc23)[nH]c2ccccc12`, the residual activity – broadly, the signal under treatment as a percentage of the control signal – in assay [1] worked out at 112%; in assay [2], 78%; in assay [3], 102%; in assay [4], 58%; in [5], 14%; in assay [6], 4%. For the same compound, the residual activity in assay [7] worked out at 79%; in assay [8], 54%; in assay [9] it was 101%; in [10], 78%; in assay [11] it was 72%; in assay [12], 21%. The residual activity in [13] was found to be 33%; in [14], 11%; in assay [15], 12%; in assay [16], 1%; in assay [17] it was 10%; in assay [18], 2%. Besides, the residual activity is 66% in [19] and 10% in assay [20].
For `Nc1n[nH]c2nnc(-c3c(-c4ccccc4)nn4ccccc34)cc12`, the residual activity was 98% in assay [1]; 85% in assay [2]; 101% in assay [3]; 92% in assay [4]; 98% in [5]; 84% in [6]. Besides, the residual activity stood at 84% in assay [7]; 90% in assay [8]; 107% in assay [9]; 103% in assay [10]; 101% in [11]; 79% in assay [12]. Besides, the residual activity turned out to be 93% in assay [13]; 80% in assay [14]; 103% in [15]; 92% in assay [16]; 94% in assay [17]; 93% in [18]. In addition, the residual activity in assay [19] was 95%; in assay [20], 64%.
As for `CC[n+]1c(/C=C/N(C)c2ccccc2)n(-c2ccccc2)c2ccc(-c3nc4ccccc4s3)cc21`, the residual activity in assay [1] is 109%; in [2], 105%; in assay [3], 134%; in [4], 90%; in assay [5], 109%; in assay [6] it was 108%. Further, the residual activity in [7] amounted to 91%; in [8], 58%; in assay [9] it was 103%; in [10] it was 95%; in [11] it was 107%; in assay [12], 26%. Moreover, the residual activity in [13] stood at 93%; in assay [14] it was 38%; in assay [15] it was 113%; in assay [16], 99%; in assay [17], 109%; in [18] it was 78%. Further, the residual activity in assay [19] turned out to be 124%; in [20] it was 95%.
For the compound `Oc1ccc(-c2nc(-c3ccc(F)cc3)c(-c3ccncc3)[nH]2)cc1`, the residual activity in assay [1] turned out to be 107%; in [2], 107%; in assay [3], 122%; in assay [4] it was 97%; in assay [5], 123%; in assay [6], 104%. In addition, the residual activity in assay [7] is 94%; in assay [8], 90%; in assay [9], 126%; in assay [10], 104%; in assay [11], 111%; in [12], 100%. Moreover, the residual activity in assay [13] was 92%; in assay [14] it was 52%; in [15], 110%; in assay [16] it was 89%; in [17], 98%; in assay [18], 76%. Further, the residual activity in assay [19] amounted to 115%; in assay [20] it was 99%.
Consider `CC(C)n1cnc2/c(=N/c3cccc(Cl)c3)nc(NCCO)[nH]c21`, for which the residual activity was determined as 89% in assay [1]; 86% in assay [2]; 108% in assay [3]; 103% in [4]; 19% in assay [5]; 6% in assay [6]. Also, the residual activity in assay [7] was 55%; in assay [8], 12%; in [9], 101%; in assay [10], 88%; in [11], 87%; in assay [12] it was 71%. Also, the residual activity in assay [13] was found to be 75%; in assay [14], 41%; in assay [15] it was 13%; in assay [16], 6%; in assay [17] it was 19%; in [18] it was 11%. Also, the figures for the residual activity in assay [19] and in assay [20] were 103% and 66%, respectively.
As for `CC(=O)O/N=C1\C(=C2\C(=O)Nc3cc(Br)ccc32)Nc2ccccc21`, the residual activity in [1] turned out to be 96%; in [2], 90%; in assay [3] it was 102%; in assay [4], 89%; in [5], 102%; in assay [6], 65%. Moreover, the residual activity is 82% in [7]; 76% in assay [8]; 104% in [9]; 86% in [10]; 82% in [11]; 50% in assay [12]. Besides, the residual activity in assay [13] turned out to be 79%; in assay [14], 27%; in assay [15], 23%; in [16] it was 4%; in assay [17] it was 17%; in [18], 4%. In addition, the residual activity was found to be 100% in [19] and 90% in assay [20].
Turning to `Cc1ccc(NC2=CC(=O)c3sc(C)nc3C2=O)cc1`, the residual activity came to 100% in [1]; 101% in assay [2]; 100% in [3]; 107% in assay [4]; 111% in assay [5]; 109% in assay [6]. Further, the residual activity in assay [7] worked out at 95%; in assay [8], 88%; in assay [9], 98%; in assay [10], 95%; in [11] it was 92%; in assay [12], 74%. Besides, the residual activity was found to be 89% in [13]; 81% in [14]; 104% in [15]; 98% in [16]; 95% in assay [17]; 98% in assay [18]. In addition, the figures for the residual activity in assay [19] and in [20] were 113% and 96%, respectively.
Consider `CCN(CC)CCCCN1c2ccccc2Oc2ccc(Cl)cc21`, for which the residual activity was determined as 104% in [1]; 103% in assay [2]; 137% in assay [3]; 101% in [4]; 117% in assay [5]; 127% in assay [6]. Also, the residual activity was 89% in assay [7]; 92% in assay [8]; 113% in assay [9]; 102% in assay [10]; 107% in assay [11]; 89% in assay [12]. The residual activity was found to be 106% in assay [13]; 93% in assay [14]; 111% in assay [15]; 97% in assay [16]; 112% in assay [17]; 112% in assay [18]. Also, the residual activity in assay [19] came out at 126%; in [20] it was 118%.
On to `O=C(Nc1cccc(Nc2nccc(Nc3cccc(C(F)(F)F)c3)n2)c1)C1CC1`, for which the residual activity turned out to be 75% in [1]; 109% in assay [2]; 108% in assay [3]; 72% in assay [4]; 71% in [5]; 82% in assay [6]. In addition, the residual activity amounted to 76% in [7]; 9% in [8]; 115% in assay [9]; 100% in [10]; 86% in assay [11]; 31% in [12]. Moreover, the residual activity in assay [13] came to 100%; in [14], 38%; in [15], 76%; in [16], 12%; in [17] it was 66%; in assay [18], 19%. In addition, the residual activity in assay [19] worked out at 84%; in [20] it was 62%.
For the compound `Cn1nc2c3c(cccc31)C(=O)c1ccccc1-2`, the residual activity is 87% in assay [1]; 59% in [2]; 99% in [3]; 65% in assay [4]; 86% in assay [5]; 83% in [6]. Also, the residual activity was 76% in assay [7]; 66% in assay [8]; 101% in assay [9]; 90% in assay [10]; 75% in [11]; 74% in assay [12]. Besides, the residual activity in [13] worked out at 77%; in [14] it was 67%; in [15], 87%; in [16], 37%; in [17] it was 85%; in assay [18] it was 36%. The values for the residual activity in assay [19] and in [20] were 96% and 62%, respectively.

The values above are taken from ChEMBL document CHEMBL2218924, “A broad activity screen in support of a chemogenomic map for kinase signalling research and drug discovery” (Biochem J, 2013).
